{"source": "the supplement of paper PMC8728848", "test_in_all_cases": "glycan array binding signal (z-score within array); higher = stronger binding", "conditions_in_all_cases": "glycan notation: IUPAC condensed, linker removed", "key": {"[1]": {"target": "GlcNAc(b1-3)Gal(b1-4)GlcNAc(b1-6)[Gal(b1-3)]GalNAc", "procedure,_shortened": "(§1)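 The binding signal is a Z-score computed within each array. Data were drawn from 3228 arrays in the Consortium for Functional Glycomics database, restricted to those with a known protein sequence. Scores were averaged over arrays of the same protein sequence at different concentrations or buffers, and over linkers, and negative values can be taken as non-binding.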"}, "[2]": {"target": "GlcNAc(b1-3)Gal(b1-4)GlcNAc(b1-6)[GlcNAc(b1-3)Gal(b1-3)]GalNAc", "procedure,_shortened": "as §1"}, "GlcNAc(b1-3)Man": {"target": "GlcNAc(b1-3)Man", "procedure,_shortened": "as §1"}, "[3]": {"target": "GlcNAc(b1-4)GlcNAc(b1-4)GlcNAc(b1-4)GlcNAc(b1-4)GlcNAc(b1-4)GlcNAc", "procedure,_shortened": "as §1"}, "[4]": {"target": "GlcNAc6S(b1-3)Gal(b1-4)GlcNAc", "procedure,_shortened": "as §1"}, "[5]": {"target": "Man(a1-2)Man(a1-6)[Man(a1-3)]Man(a1-6)[Man(a1-2)Man(a1-2)Man(a1-3)]Man(b1-4)GlcNAc(b1-4)GlcNAc", "procedure,_shortened": "as §1"}, "Man(b1-4)GlcNAc": {"target": "Man(b1-4)GlcNAc", "procedure,_shortened": "as §1"}, "Neu5Ac(a2-3)Gal": {"target": "Neu5Ac(a2-3)Gal", "procedure,_shortened": "as §1"}, "[6]": {"target": "Neu5Ac(a2-3)Gal(b1-3)GalNAc6S", "procedure,_shortened": "as §1"}, "[7]": {"target": "Neu5Ac(a2-3)Gal(b1-3)GlcNAc(b1-2)[Neu5Ac(a2-3)Gal(b1-3)GlcNAc(b1-4)]Man(a1-6)[Neu5Ac(a2-3)Gal(b1-3)GlcNAc(b1-2)Man(a1-3)]Man(b1-4)GlcNAc(b1-4)GlcNAc", "procedure,_shortened": "as §1"}, "[8]": {"target": "Neu5Ac(a2-3)Gal(b1-3)GlcNAc(b1-3)Gal(b1-3)GlcNAc", "procedure,_shortened": "as §1"}, "[9]": {"target": "Neu5Ac(a2-3)Gal(b1-3)GlcNAc(b1-6)GalNAc", "procedure,_shortened": "as §1"}, "[10]": {"target": "Neu5Ac(a2-3)Gal(b1-3)[Fuc(a1-4)]GlcNAc(b1-3)Gal(b1-4)[Fuc(a1-3)]GlcNAc", "procedure,_shortened": "as §1"}, "Neu5Ac(a2-3)Gal(b1-4)Glc": {"target": "Neu5Ac(a2-3)Gal(b1-4)Glc", "procedure,_shortened": "as §1"}, "[11]": {"target": "Neu5Ac(a2-3)Gal(b1-4)GlcNAc(b1-2)[Neu5Ac(a2-3)Gal(b1-4)GlcNAc(b1-4)]Man(a1-3)[GlcNAc(b1-4)][Neu5Ac(a2-3)Gal(b1-4)GlcNAc(b1-4)Man(a1-6)]Man(b1-4)GlcNAc(b1-4)GlcNAc", "procedure,_shortened": "as §1"}, "[12]": {"target": "Neu5Ac(a2-3)Gal(b1-4)GlcNAc(b1-6)[Neu5Ac(a2-3)Gal(b1-3)]GalNAc", "procedure,_shortened": "as §1"}, "[13]": {"target": "Neu5Ac(a2-3)Gal(b1-4)[Fuc(a1-3)]GlcNAc(b1-3)Gal(b1-4)GlcNAc", "procedure,_shortened": "as §1"}, "[14]": {"target": "Neu5Ac(a2-3)Gal(b1-4)[Fuc(a1-3)]GlcNAc(b1-3)Gal(b1-4)[Fuc(a1-3)]GlcNAc(b1-3)Gal(b1-4)[Fuc(a1-3)]GlcNAc", "procedure,_shortened": "as §1"}, "[15]": {"target": "Neu5Ac(a2-3)Gal(b1-4)[Fuc(a1-3)]GlcNAc(b1-3)GalNAc", "procedure,_shortened": "as §1"}, "[16]": {"target": "Neu5Ac(a2-6)Gal(b1-3)GlcNAc(b1-3)[Gal(b1-4)GlcNAc(b1-6)]Gal(b1-4)Glc", "procedure,_shortened": "as §1"}, "[17]": {"target": "Neu5Ac(a2-6)Gal(b1-4)GlcNAc(b1-2)Man(a1-6)[Gal(b1-4)GlcNAc(b1-2)Man(a1-3)]Man(b1-4)GlcNAc(b1-4)GlcNAc", "procedure,_shortened": "as §1"}, "[18]": {"target": "Neu5Ac(a2-6)Gal(b1-4)GlcNAc(b1-3)Gal(b1-4)GlcNAc(b1-3)Gal(b1-4)GlcNAc", "procedure,_shortened": "as §1"}, "[19]": {"target": "Neu5Ac(a2-6)Gal(b1-4)GlcNAc(b1-3)Gal(b1-4)[Fuc(a1-3)]GlcNAc(b1-3)Gal(b1-4)[Fuc(a1-3)]GlcNAc", "procedure,_shortened": "as §1"}, "[20]": {"target": "Neu5Ac(a2-8)Neu5Ac(a2-8)Neu5Ac(a2-3)[GalNAc(b1-4)]Gal(b1-4)Glc", "procedure,_shortened": "as §1"}, "[21]": {"target": "Neu5Ac(a2-8)Neu5Ac(a2-8)Neu5Ac(a2-8)Neu5Ac(a2-3)[GalNAc(b1-4)]Gal(b1-4)Glc", "procedure,_shortened": "as §1"}, "[22]": {"target": "Neu5Ac(a2-8)Neu5Gc(a2-3)Gal(b1-4)GlcNAc", "procedure,_shortened": "as §1"}, "[23]": {"target": "Neu5Gc(a2-3)Gal(b1-3)GlcNAc", "procedure,_shortened": "as §1"}}, "note": "The sample as a whole holds a higher share of the strongest signals than the screen did."}
{"binder": "LF82 (Escherichia coli) (protein) ADWGPCRTASGDPFIFVTSFTKNIQNPTDNVTGQTYPDFYQWALGDKYSGVCECPSPNPTEARPTLYKTESTLAAGHNSTYFKITNNLEVSTRVYIANVGNVQVPFINKSNSQPGRECDQPTFGWTTGSKGQLSLYIAKPFVGEQNIPQTIIVSVFGTKKENVYSSVPISQVLLSGKVTVTQGCELAAGTSLDIDFGEYQAHDFKGRTGQPPQNVQKIQKELTFNCTNISDGVHIYLSLEGTPNAAYPSAISLGNADVGAVIEDGKGNILKPNDSNSLLEMNPGSLYEYVKRKVTTTITAYPVSTTGKLPAAGDYSGVATMHVELDGGGGGGGGGGATTDLGAKGTLKFSLKISQGHHHHHH", "values": [{"measurement": "glycan array binding signal (z-score)", "setting": "[1]", "result": -0.509}, {"measurement": "glycan array binding signal (z-score)", "setting": "[2]", "result": 0.416}, {"measurement": "glycan array binding signal (z-score)", "setting": "GlcNAc(b1-3)Man", "result": 0.644}, {"measurement": "glycan array binding signal (z-score)", "setting": "[3]", "result": -1.17}, {"measurement": "glycan array binding signal (z-score)", "setting": "[4]", "result": -0.173}, {"measurement": "glycan array binding signal (z-score)", "setting": "[5]", "result": 0.244}, {"measurement": "glycan array binding signal (z-score)", "setting": "Man(b1-4)GlcNAc", "result": 0.456}, {"measurement": "glycan array binding signal (z-score)", "setting": "Neu5Ac(a2-3)Gal", "result": 0.191}, {"measurement": "glycan array binding signal (z-score)", "setting": "[6]", "result": 0.435}, {"measurement": "glycan array binding signal (z-score)", "setting": "[7]", "result": 4.88}, {"measurement": "glycan array binding signal (z-score)", "setting": "[8]", "result": -0.469}, {"measurement": "glycan array binding signal (z-score)", "setting": "[9]", "result": -0.373}, {"measurement": "glycan array binding signal (z-score)", "setting": "[10]", "result": -0.501}, {"measurement": "glycan array binding signal (z-score)", "setting": "Neu5Ac(a2-3)Gal(b1-4)Glc", "result": 0.503}, {"measurement": "glycan array binding signal (z-score)", "setting": "[11]", "result": 2.08}, {"measurement": "glycan array binding signal (z-score)", "setting": "[12]", "result": -0.112}, {"measurement": "glycan array binding signal (z-score)", "setting": "[13]", "result": 0.281}, {"measurement": "glycan array binding signal (z-score)", "setting": "[14]", "result": 0.12}, {"measurement": "glycan array binding signal (z-score)", "setting": "[15]", "result": 0.56}, {"measurement": "glycan array binding signal (z-score)", "setting": "[16]", "result": 2.17}, {"measurement": "glycan array binding signal (z-score)", "setting": "[17]", "result": 0.283}, {"measurement": "glycan array binding signal (z-score)", "setting": "[18]", "result": 0.668}, {"measurement": "glycan array binding signal (z-score)", "setting": "[19]", "result": 0.159}, {"measurement": "glycan array binding signal (z-score)", "setting": "[20]", "result": -0.553}, {"measurement": "glycan array binding signal (z-score)", "setting": "[21]", "result": 2.59}, {"measurement": "glycan array binding signal (z-score)", "setting": "[22]", "result": -0.211}, {"measurement": "glycan array binding signal (z-score)", "setting": "[23]", "result": 3.85}]}
